This passage reports growth results from PubChem BioAssay (NCI).

The panel holds about 83,000 compounds, 20% with a hit somewhere; the sample as a whole holds those more often.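 Values shown are percent growth following 48 h exposure of cells in 96-well plates to a single concentration of compound; below 10 was considered active.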 Unmarked numbers belong to inactive results. Activity calls are given as the source filed them.

Test systems include HCT-15 colon; HT29 colon; SNB-75 CNS; SNB-19 CNS; U251 CNS; PC-3 prostate; SK-MEL-5 melanoma; UACC-62 melanoma; LOX IMVI melanoma; SK-MEL-28 melanoma.
Test in all cases: NCI-60 one-dose screen, 48 h (100 = growth as untreated, 0 = no growth, -100 = all killed)
Conditions in all cases: 10 µM unless noted

Regarding `Cc1cccc(NC(=O)c2sc3nc4c(cc3c2N)CN(Cc2ccccc2)CC4)c1C`, the growth with HCT-15 colon is 29.6%; with HT29 colon, 9.33% (active); in the experiment with SNB-75 CNS, 13.5%; in the experiment on SNB-19 CNS it was 34.3%; in the experiment with U251 CNS, 25.4%; with PC-3 prostate, 32.2%. Also, the growth in the experiment with SK-MEL-5 melanoma was 39.7%; with UACC-62 melanoma, 42.8%; in the experiment on LOX IMVI melanoma it was 44%; with SK-MEL-28 melanoma, 68.2%.
Regarding `CCc1n(Cc2ccc3ccccc3c2)c2ccccc2[n+]1Cc1ccc2ccccc2c1`, the growth in the experiment on HCT-15 colon was 101%; in the experiment with HT29 colon, 25.3%; with SNB-75 CNS it was 59%; in the experiment with SNB-19 CNS it was 45.3%; in the experiment with U251 CNS, 34.4%; with PC-3 prostate, 52.9%. In addition, the growth in the experiment with SK-MEL-5 melanoma is 38.8%; with UACC-62 melanoma, 50.6%; with LOX IMVI melanoma, 63.7%; in the experiment with SK-MEL-28 melanoma, 69.8%.
Consider `CCCCC(=O)Nc1c(C(=O)Nc2ccccc2)sc2nc3c(cc12)C(OC(=O)CCCC)CCC3` (stereo not given), for which the growth with HCT-15 colon is 81.3%; in the experiment with HT29 colon, 79.4%; in the experiment on SNB-75 CNS, 89.3%; in the experiment on SNB-19 CNS, 97.2%; with U251 CNS, 79.8%; in the experiment on PC-3 prostate it was 90.7%. For the same molecule, the growth in the experiment with SK-MEL-5 melanoma was 84.5%; in the experiment with UACC-62 melanoma, 87.6%; in the experiment with LOX IMVI melanoma it was 85.1%; in the experiment with SK-MEL-28 melanoma, 110%.
As to `C#C[C@@]1(O)[C@@H](CO)O[C@@H](n2cc(Br)c3c(N)ncnc32)[C@@H]1O`, the growth with HCT-15 colon was 2.93% (active); in the experiment with HT29 colon, 3.26% (active); in the experiment with SNB-75 CNS, -36.2% (active); in the experiment with SNB-19 CNS, 2.58% (active); in the experiment with U251 CNS, -12.4% (active); with PC-3 prostate it was -2.77% (active). Further, the growth with SK-MEL-5 melanoma is 4.89% (active); with UACC-62 melanoma, 15.1%; in the experiment on LOX IMVI melanoma, -56.8% (active); with SK-MEL-28 melanoma, 58.2%.
Consider `COC(=O)c1nc(-c2ccccc2)oc1S(=O)(=O)n1nc(-c2ccccc2)cc1N`, for which the growth with HCT-15 colon is 63.6%; in the experiment with HT29 colon, 43.1%; in the experiment on SNB-75 CNS, 93.4%; in the experiment with SNB-19 CNS it was 101%; with U251 CNS, 97%; with PC-3 prostate it was 102%. The growth is 94.7% in the experiment on SK-MEL-5 melanoma, 95.2% in the experiment with UACC-62 melanoma, 72.3% in the experiment on LOX IMVI melanoma and 89.6% in the experiment with SK-MEL-28 melanoma.
For `S=C(Nc1ccc(Cl)cc1)c1ccccn1`, the growth in the experiment on HCT-15 colon is 98.1%; in the experiment with HT29 colon, 94.1%; in the experiment on SNB-75 CNS it was 79.7%; with SNB-19 CNS, 92.2%; in the experiment on U251 CNS it was 88.6%; in the experiment on PC-3 prostate, 85.6%. In addition, the growth in the experiment on SK-MEL-5 melanoma was 94.1%; in the experiment with UACC-62 melanoma it was 82.5%; with LOX IMVI melanoma, 88.4%; in the experiment with SK-MEL-28 melanoma it was 107%.
For `N#Cc1c(-c2ccc(Cl)cc2)cc(-c2cc3ccccc3o2)nc1SCC(=O)c1ccc(Cl)cc1`, the growth in the experiment with HCT-15 colon is 91.4%; with HT29 colon, 97.1%; with SNB-75 CNS, 76.7%; with SNB-19 CNS, 99.9%; with U251 CNS, 93.8%; in the experiment with PC-3 prostate, 84.6%. Further, the growth in the experiment with SK-MEL-5 melanoma is 100%; with UACC-62 melanoma, 93.5%; in the experiment on LOX IMVI melanoma, 91%; in the experiment with SK-MEL-28 melanoma, 100%.
For `CCCCc1ccc(N=Nc2ccc(OCC[N+](C)(C)C)cc2)cc1`, the growth with HCT-15 colon is 61%; in the experiment with HT29 colon it was 26.3%; with SNB-75 CNS it was 15.4%; in the experiment with SNB-19 CNS it was 1.8% (active); in the experiment on U251 CNS, -51.1% (active); in the experiment with PC-3 prostate, 24.2%. For the same molecule, the growth in the experiment with SK-MEL-5 melanoma was 89.4%; in the experiment with UACC-62 melanoma, 53.9%; in the experiment with LOX IMVI melanoma, 33.6%; in the experiment with SK-MEL-28 melanoma, 88.9%.
On to `C#C[C@@]1(O)[C@@H](CO)O[C@@H](n2cc(F)c3c(N)ncnc32)[C@@H]1O`, for which the growth with HCT-15 colon is -5.29% (active); with HT29 colon it was 5.9% (active); in the experiment on SNB-75 CNS, -34.3% (active); in the experiment on SNB-19 CNS it was 20.7%; in the experiment with U251 CNS, 8.64% (active); with PC-3 prostate, 5.02% (active). The growth in the experiment on SK-MEL-5 melanoma is -86.9% (active); in the experiment with UACC-62 melanoma, -51.9% (active); in the experiment on LOX IMVI melanoma it was -66.3% (active); with SK-MEL-28 melanoma, 45.2%.
In the case of `COc1cc(C2=NNC(c3ccc(N(C)C)cc3)C2)cc(OC)c1OC` (stereo not given), the growth was 30.9% in the experiment with HCT-15 colon; 6.34% (active) in the experiment on HT29 colon; 37.8% in the experiment on SNB-75 CNS; 8.5% (active) in the experiment on SNB-19 CNS; 28.8% in the experiment on U251 CNS; 29.3% with PC-3 prostate. The growth was -4.54% (active) in the experiment with SK-MEL-5 melanoma, 40.8% with UACC-62 melanoma, 49.4% in the experiment with LOX IMVI melanoma and 79.4% with SK-MEL-28 melanoma.
For `O=C(CCl)N1CCCc2ccccc21`, the growth was 99.8% in the experiment on HCT-15 colon; 103% with HT29 colon; 72.6% in the experiment on SNB-75 CNS; 100% in the experiment with SNB-19 CNS; 105% with U251 CNS; 96.8% in the experiment with PC-3 prostate. Also, the growth with SK-MEL-5 melanoma was 95.7%; in the experiment with UACC-62 melanoma, 94.3%; in the experiment with LOX IMVI melanoma, 99.6%; in the experiment with SK-MEL-28 melanoma, 103%.
For the molecule `CC1CCN(CCCCCOc2ccc3oc4ccccc4c(=O)c3c2)CC1`, the growth in the experiment on HCT-15 colon is 35.7%; in the experiment with HT29 colon, 10.8%; in the experiment with SNB-75 CNS it was 84.7%; with SNB-19 CNS, 87.5%; with U251 CNS it was 67.5%; in the experiment on PC-3 prostate, 80.8%. Also, the growth in the experiment with SK-MEL-5 melanoma was -12.2% (active); with UACC-62 melanoma, 14.3%; with LOX IMVI melanoma, 53.3%; with SK-MEL-28 melanoma it was 87.7%.
In the case of `CCc1ccc(OCc2ccccc2C(=O)Nc2ccc3nc(C)cc(N)c3c2)cc1`, the growth is -75.4% (active) in the experiment on HCT-15 colon; -87.4% (active) in the experiment with HT29 colon; -95.1% (active) in the experiment with SNB-75 CNS; -80.6% (active) in the experiment with SNB-19 CNS; -90.9% (active) in the experiment with U251 CNS; -88.1% (active) in the experiment with PC-3 prostate. Further, the growth in the experiment on SK-MEL-5 melanoma is -90.5% (active); with UACC-62 melanoma, -92.6% (active); in the experiment with LOX IMVI melanoma, -83.9% (active); with SK-MEL-28 melanoma, -93.9% (active).
